Data taken from PubChem BioAssay AID588727 (Southern Research Specialized Biocontainment Screening …, 2011).
The campaign covered roughly 350,000 compounds. About 450 (0.13%) were called active. No rule for the calls is given here. Only a sample is shown. Potency and affinity values are given separately.

Assay: inhibitors of VEEV TC-83 cytopathic effect, confirmation, Vero cells (AID 588727)
Conditions: VEEV TC-83 cytopathic effect inhibition, at 20 µM; stronger effect = higher value unless noted
In the case of `COc1ccc(/C=C2\CN(Cc3ccccc3)C/C(=C\c3ccc(OC)cc3OC)C2=O)c(OC)c1`, the inhibition is reported as 6.18% (inactive). With `Cc1cc(C)cc(-n2ncc3c2CCCC3NC(=O)CCCn2cncn2)c1` (stereo not given) the inhibition was 0.41% (inactive). With `COc1ccccc1C1CCCN1Cc1nc(-c2cc3c(cc2Cl)OCO3)oc1C` (stereo not given) the inhibition was 3.15% (inactive). For `CCOc1ccccc1-c1nc(CN2CCCC2c2nccs2)c(C)o1` (stereo not given), the inhibition was 8.27% (inactive). With `COc1ccc(OC)c(S(=O)(=O)NCCS(=O)(=O)N2CCN(c3ccccc3)CC2)c1` the inhibition was 0.7% (inactive). For `Cc1nc2ccccc2c(=O)n1NC(=O)/C=C/c1ccc(Br)cc1`, the inhibition was “inactive”. In the case of `Cc1c(NC(=O)Nc2ccccc2)c(=O)n(-c2ccccc2)n1C`, the inhibition is reported as “inactive”. In the case of `O=C(NC1CCCCC1)c1cc2ccccc2cc1O`, the inhibition is reported as “inactive”. With `O=C(NNC(=O)c1ccc2ccccc2c1O)NC1CCCCC1` the inhibition was 2.22% (inactive). For `O=S(=O)(c1cccc2nsnc12)N1CCc2ccccc21`, the inhibition was “inactive”. For `Cc1nnc(N2CCCC(C(=O)NCc3cccc(F)c3)C2)c2nn(-c3ccccc3)c(C)c12` (stereo not given), the inhibition was 7.4% (inactive). In the case of `Cc1ccc(CNc2nc(N)c([N+](=O)[O-])c(NCCO)n2)cc1`, the inhibition is reported as 5.11% (inactive). In the case of `O=c1c2sccc2nc(SCc2cc(=O)n3cc(Cl)ccc3n2)n1-c1ccc(F)cc1`, the inhibition is reported as 6.28% [measured here: 10K pilot screen inhibition, stronger effect = higher value] and the outcome is reported as “inactive”. With `Cc1ccc2c(c1)cc(C(=O)N[C@@H](Cc1ccccc1)C(=O)O)n2C` the inhibition was “inactive”. In the case of `Cn1c(C(=O)NCC2CCCO2)cc2oc3ccccc3c21` (stereo not given), the inhibition is reported as 6.64% (inactive). With `Cc1c(C(=O)NCc2cccs2)oc2ccccc12` the inhibition was 1.87% (inactive). In the case of `COCCNC(=O)c1cc2oc3ccccc3c2n1C`, the inhibition is reported as 3.48% (inactive). With `CCOc1ccccc1CNC(=O)c1cc2occc2n1C` the inhibition was 3.56% (inactive). In the case of `Cn1c(C(=O)NCc2cccs2)cc2c(=O)n(C)c3ccccc3c21`, the inhibition is reported as 0.66% (inactive). In the case of `COc1cccc(CNC(=O)c2cc3oc4ccccc4c3n2C)c1OC`, the inhibition is reported as 55% (inactive). For `Cc1ccc(CNC(=O)c2cc3c(=O)n(C)c4ccccc4c3n2C)cc1`, the inhibition was 0.2% (inactive). For `CC(C)CCC(=O)N1CCC(N2CCC(C(=O)NCc3ccccn3)CC2)CC1`, the inhibition was 0.93% (inactive). For `CC(C)(C)n1nc2c(c1NC(=O)c1ccc(F)c(F)c1)CS(=O)(=O)C2`, the inhibition was 0.7% (inactive). For `O=C(C1CC(=O)N(c2ccc(F)cc2)C1)N1CCCCCC1` (stereo not given), the inhibition was “inactive”. With `O=C1c2cccnc2C(=O)N1CO` the inhibition was 0.3% (inactive). In the case of `CC(C)(C)C1CCc2c(sc3c2C(=O)NC(c2ccco2)N3)C1` (stereo not given), the inhibition is reported as 0.21% (inactive). In the case of `CCC(=O)Nc1cc(C(=O)O)ccc1Sc1ccccc1`, the inhibition is reported as 0.44% (inactive). For `Cn1cc(CCC(=O)NCc2cccc(Cl)c2)c2ccccc21`, the inhibition was 0.85% (inactive). For `O=C(COC(=O)c1ccc(Cl)cc1[N+](=O)[O-])NCc1ccco1`, the inhibition was 0.06% (inactive). For `Cc1ccc(S(=O)(=O)Nc2ccc(C(=O)NCCCn3ccnc3)cc2)cc1[N+](=O)[O-]`, the inhibition was 0.22% (inactive). In the case of `COc1ccc(COC(=O)c2cccc(S(=O)(=O)N3CCN(C(C)=O)CC3)c2)cc1F`, the inhibition is reported as 1.43% (inactive). In the case of `CC(=O)OC1CCC2(C)C3CCC4(C)C(C(C)=O)CCC4C3CC3OC32C1` (stereo not given), the inhibition is reported as 4.89% (inactive). With `CC(=O)OC1CC[C@]2(C#N)[C@H]3CC[C@]4(C)[C@H](C5C=CC(=O)O5)CCC4(O)C3CCC2(O)C1` (stereo not given in full) the inhibition was 21.3% (inactive). In the case of `CC(=O)OC1CC2(O)C3CCC4CC(O)CCC4(C)C3CCC2(C)C1C1=CC(=O)OC1` (stereo not given), the inhibition is reported as 24.4% (inactive). For `CC12CC[C@H]3[C@@H](CCC4(O)C[C@H](O)CCC34/C=N/NC(=O)Cc3ccccc3)C1(O)CCC2C1=CC(=O)OC1` (stereo not given in full), the inhibition was 1.62% (inactive). With `C[C@]12CCC3C(CC[C@H]4C[C@H](O)CC[C@]34C)C1CC(=O)[C@@H]2O` (stereo not given in full) the inhibition was 2.26% (inactive). For `C[C@]12CCC3C(CC[C@@H]4C[C@@H](O)CC[C@]34C)C1CC[C@@H]2O` (stereo not given in full), the inhibition was 1.93% (inactive). With `CC12CC[C@H]3[C@@H](CCC4(O)C[C@H](O)CCC34/C=N/NC(=O)c3ccccc3F)C1(O)CCC2C1=CC(=O)OC1` (stereo not given in full) the inhibition was 8.49% (inactive). For `CC(C)c1ccc(NC(=O)CN2C(=O)NC3(CCCC3)C2=O)cc1`, the inhibition was “inactive”. For `CCOC(=O)C1CCCN(C(=O)c2cc3cc4ccc(OC)cc4nc3o2)C1` (stereo not given), the inhibition was 1.72% (inactive). For `Cc1ccc(N2C(=O)N3[C@H]4c5ccccc5OC[C@@H]4[C@@H](c4ccccc4)[C@@]3(C)C2=O)cc1`, the inhibition was 0.66% (inactive). With `CN(CC(=O)Nc1cccc(F)c1)C(=O)CCc1nc2cc(S(=O)(=O)N3CCOCC3)ccc2n1C` the inhibition was 0.55% (inactive). For `CC(C)Oc1ccc(CSc2nnc3n(C)c(=O)c4c5c(sc4n23)CCCC5)cc1`, the inhibition was “inactive”. In the case of `CCCCNC(=O)COC(=O)c1ccc(SC)cc1OC`, the inhibition is reported as 2.58% (inactive).
